Giardia FBPA inh-1: blocks Giardia fructose-bisphosphate aldolase activity | hit rate 0.71% among 290,000 | AID 2451 | A8B2U2 | Potency, µM (doses to about 59.6 µM), for the others: top-dose activity, negative = inhibition, hits mostly inhibitors | purified Giardia FBPA; note: nearly all actives have a fitted effect of over 55% in size
Target sequence (A8B2U2 whole entry, looked up): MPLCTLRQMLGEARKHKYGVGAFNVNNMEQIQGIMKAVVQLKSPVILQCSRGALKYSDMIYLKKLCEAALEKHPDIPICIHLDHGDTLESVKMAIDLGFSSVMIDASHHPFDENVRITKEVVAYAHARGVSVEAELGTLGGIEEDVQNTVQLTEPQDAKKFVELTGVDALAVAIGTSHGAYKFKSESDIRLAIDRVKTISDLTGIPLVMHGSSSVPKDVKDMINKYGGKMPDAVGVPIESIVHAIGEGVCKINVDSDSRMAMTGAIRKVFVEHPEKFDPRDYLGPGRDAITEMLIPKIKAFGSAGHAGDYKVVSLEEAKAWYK
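Giardia FBPA (40 nM reagent) was preincubated 10 min at RT with compound (up to 57.5 uM final), then substrate plus GAPDH/TPI/NAD/arsenate coupling system with diaphorase/resazurin was added; resorufin fluorescence (525/598 nm) was read after 20 min.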
LmPK inh: inhibitors of Leishmania mexicana pyruvate kinase. Q27686. purified LmPK, Kinase-Glo ATP luminescence, 1 h. Potency, µM (series often up to 57.5 µM), for inactives: at the top dose activity change, negative = inhibition, actives largely listed as inhibitors. hit rate 0.37% among 290,000. AID 1721
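Screened at intermediate enzyme activity to detect both inhibitors and activators: LmPK at 0.1 nM, with a 0.5 nM enzyme column as activation reference. PEP 0.5 mM, ADP 0.1 mM; ATP detected by luminescence after 1 h.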
RE007 growth inh: less growth of the S. pombe RE007 Vpr strain. Potency, µM (highest dose often 92.2 µM), inactives show at the highest dose activity change, negative = less growth, actives largely listed as inhibitors. S. pombe RE007 Vpr strain, BacTiter-Glo ATP luminescence, 24 h. hit rate 0.21% among 360,000; active = well fitted falling curve with a large enough effect; inconclusive = small, poorly fitted or top-dose-only effect; inactive = no such curve, though single readings can be large or run the other way; note: nearly all actives have a fitted effect of over 50% in size
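Fission yeast strain RE007, carrying one chromosomally integrated HIV-1 vpr copy, was seeded at OD 0.01 in PMG+AL medium with 23 nL pinned compound. After 24 h at 30 °C and 99% humidity, viability was read by BacTiter-Glo luminescence.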
TbPYK inhibitor: blocks Trypanosoma brucei pyruvate kinase | Q57TT1 | TbPYK enzyme, Kinase-Glo Plus ATP luminescence, 45 min | Potency, µM (top dose mostly 76.8 µM), inactives show at the highest dose activity, negative = inhibition, usual class: inhibitors | hit rate 0.12% among 410,000; note: nearly all actives have a fitted effect of over 50% in size
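Luminescent Kinase-Glo Plus end-point after 45 min room-temperature reaction of T. brucei pyruvate kinase started with 130 uM ADP (final). Buffer TEA 50 mM pH 7.2 with KCl, MgCl2, BSA, Tween-20; titration-based qHTS with fitted concentration-effect curves.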
Giardia growth: inhibitors of Giardia lamblia growth; shares compounds with Giardia FBPA inh-1; Giardia lamblia trophozoite growth inhibition; Potency, µM (series often up to 57.5 µM), inactives show at the top dose activity change, negative = inhibition, usual class: inhibitors; hit rate 5% among 1,500;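 note: trophozoites exposed to compound for 48 h at 37 °C; nearly all actives have a fitted effect of over 70% in size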
Mammal cell tox: mammalian cytotoxicity of Giardia aldolase inhibitor hits; shares compounds with Giardia FBPA inh-1; mammalian cell viability counter-screen, qHTS; Potency, µM (highest dose often 57.5 µM), without a hit: top-dose viability change, negative = toxicity, most hits filed as inhibitors; hit rate 4% among 1,500; AID 2786;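 note: Chinese hamster ovary cells used as mammalian cytotoxicity surrogate; viability measured as cellular ATP by luminescence; compound exposure lasted 48 h before reading; nearly all actives have a fitted effect of over 60% in size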
Giardia FBPA inh-2: confirmation of Giardia fructose-bisphosphate aldolase inhibitors; hit rate 5% among 1,500; shares compounds with Giardia FBPA inh-1; purified Giardia aldolase enzyme activity, qHTS; Potency, µM (doses to about 57.5 µM), inactives show top-dose activity change, negative = inhibition, most hits filed as inhibitors; AID 2787; note: nearly all actives have a fitted effect of over 45% in size
Rabbit FBPA inh: rabbit FBP aldolase inhibition by Giardia aldolase hits. shares compounds with Giardia FBPA inh-1. Rabbit muscle FBPA enzyme inhibition, selectivity counter-screen. Potency, µM (series often up to 57.5 µM), inactives show top-dose activity, negative = inhibition, usual class: inhibitors. hit rate 4% among 1,500; note: nearly all actives have a fitted effect of over 60% in size
Target sequence (P00883 whole entry, looked up): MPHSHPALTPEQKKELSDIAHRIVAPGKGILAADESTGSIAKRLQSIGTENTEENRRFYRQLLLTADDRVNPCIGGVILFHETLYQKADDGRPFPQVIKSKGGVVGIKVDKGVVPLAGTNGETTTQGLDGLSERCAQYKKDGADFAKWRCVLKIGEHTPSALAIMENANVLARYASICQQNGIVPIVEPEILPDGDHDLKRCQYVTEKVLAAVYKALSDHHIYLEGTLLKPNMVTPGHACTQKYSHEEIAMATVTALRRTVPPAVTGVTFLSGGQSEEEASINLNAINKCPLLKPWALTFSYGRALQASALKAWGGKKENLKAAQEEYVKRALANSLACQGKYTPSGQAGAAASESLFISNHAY
GAPDH counter: GAPDH inhibition flagged for Giardia aldolase hits; hit rate 6% among 1,500; Potency, µM (series often up to 57.5 µM), without a hit: top-dose activity change, negative = inhibition, hits mostly inhibitors; GAPDH coupling enzyme counterscreen, biochemical, qHTS; shares compounds with Giardia FBPA inh-1; note: nearly all actives have a fitted effect of over 55% in size
* hit, by the source's call; ? = inconclusive; nt = no result given; ! = not confirmed by another sample; [ ] = dose if it differs, or a comment. Compounds with a hit are over-represented: about 0.95% of the library has one in this group of screens. Unless noted, calls come from the whole dose curve; as a rule, active = well fitted curve in the direction sought with a large enough effect; inconclusive = small, poorly fitted or top-dose-only effect, or another doubt; inactive = no such curve, though single readings can be large; an effect the other way counts as inactive or inconclusive. % is set by controls: 0 for no effect and ±100 for the full control effect; potency is the fitted concentration of half-maximal effect.

SMILES	Giardia FBPA inh-1	LmPK inh	RE007 growth inh	TbPYK inhibitor	Giardia growth	Mammal cell tox	Giardia FBPA inh-2	Rabbit FBPA inh	GAPDH counter
COc1ccc(-c2nnc3n2N=C(c2ccccc2OC)CS3)c(OC)c1	-2%	nt	nt	nt	nt	nt	nt	nt	nt
Cc1c(O)nc(SC2CC(=O)N(c3cc(Cl)cc(Cl)c3)C2=O)[nH]c1=O (stereo not given)	nt	nt	?	1%	nt	nt	nt	nt	nt
COc1ccc(-c2nc3sc(CCNC(=O)c4ccco4)c(C)n3n2)cc1	nt	nt	nt	-4%	nt	nt	nt	nt	nt
N#Cc1c(N)sc(=S)c2c1CCN(Cc1ccccc1)C2	1.3µM*	1%	nt	nt	15%[38.3 µM]	-8%	32µM*	?	32µM*
CN1CCc2cc(O)c(O)cc2C1Cc1ccc(O)c(O)c1 (stereo not given)	-27%	nt	nt	nt	nt	nt	nt	nt	nt
O=P(O)(O)CP(=O)(O)O	6.3µM*	5%	nt	-6%	119%	9%	24%	2%	15%
Cc1ccc(OCC(=O)Nc2ccccc2C(=O)OCc2cc(=O)n3c(C)csc3n2)cc1	nt	nt	nt	-9%	nt	nt	nt	nt	nt
O=C(CCn1c(=O)oc2ccccc21)NCCN1CCc2ccccc2C1	16µM*	1%	2%	-2%	0%[10.4 µM]	23%	1%	1%	5%
CCOC(=O)C1CCN(C(c2ccc(SC)cc2)c2c(O)cc(C)n(Cc3ccco3)c2=O)CC1 (stereo not given)	nt	nt	nt	-7%	nt	nt	nt	nt	nt
COc1ccc(NC(=S)NCCCN2CCCC2)cc1Cl	8.9µM*	-1%	-13%	-21%	?	32µM*	?	2%	?
COc1ccc2c(C)c(CCC(=O)NCc3ccc(Cl)cc3)c(=O)oc2c1C	nt	nt	nt	-2%	nt	nt	nt	nt	nt
CNc1ccccc1	nt	nt	0%	-2%	nt	nt	nt	nt	nt
CC1(C(=O)NC(=S)N(CCC#N)Cc2cccnc2)CC1(Cl)Cl (stereo not given)	18µM*	-1%	nt	nt	-2%[10.4 µM]	5%	7%	7%	11%
CN1C(=O)NC(=O)/C(=C/c2ccc([N+](=O)[O-])o2)C1=O	18µM*	-28%	-28%	?	?	-2%	?	?	?
O=C(CSc1cccc[n+]1[O-])Nc1ccccc1Oc1ccccc1	6.3µM*	-2%	?	-4%	8%[38.3 µM]	20µM*	-20%	-5%	-9%
O=P(O)(O)C(O)(Cc1cnc2ccccn12)P(=O)(O)O	nt	nt	nt	1%	nt	nt	nt	nt	nt
O=C(N/N=C/c1cc(Br)c(Br)o1)c1ccc2c(c1)OCCO2	13µM*	1%	-15%	-7%	12%	-15%	-8%	-8%	1%
COc1cccc(CN(C(=O)c2oc3ccc(Br)cc3c2C)C2CCS(=O)(=O)C2)c1 (stereo not given)	nt	nt	nt	1%	nt	nt	nt	nt	nt
COc1ccc(Br)cc1CN(C)CC(=O)NCc1ccc(F)cc1	14µM*	-8%	-1%	-3%	-15%[10.4 µM]	-4%	2%	1%	14%
NC(=S)NNC(=O)Nc1cccc(Cl)c1	0%	2%	3%	-7%	nt	nt	nt	nt	nt
CCNc1nc(NC(C)C)nc(NS(=O)(=O)c2ccc(C)cc2)n1	28µM*	-1%	6%	3%	-20%	-2%	?	?	40µM*
CCc1[nH]c(=O)c(C#N)c2c1CCCC2	-8%	-12%	10%	0%	nt	nt	nt	nt	nt
CC1CN(CCOCCOc2ccccc2-c2ccccc2)CC(C)O1 (stereo not given)	11µM*	5%	-1%	25%	-8%[10.4 µM]	-1%	1%	1%	10%
Cc1nc2c(s1)sc1ccccc12	0%	-11%	-2%	2%	nt	nt	nt	nt	nt
CNC(=O)c1ccccc1Sc1ccc2c(/C=C/c3ccccn3)n[nH]c2c1	nt	nt	nt	0%	nt	nt	nt	nt	nt
SMILES	Giardia FBPA inh-1	LmPK inh	RE007 growth inh	TbPYK inhibitor	Giardia growth	Mammal cell tox	Giardia FBPA inh-2	Rabbit FBPA inh	GAPDH counter
CCOc1ccccc1NC(=O)Cn1c(=O)n(-c2ccc(C)cc2)c(=O)c2c1cnn2C	nt	nt	nt	-2%	nt	nt	nt	nt	nt
CC(=O)Nc1ccc2nc(-c3ccccn3)[nH]c2c1	?	-25%	7%	-4%	nt	nt	nt	nt	nt
CCn1c(-c2c[nH]c3ccccc23)n[nH]c1=S	3%	?	-26%	?	nt	nt	nt	nt	nt
CCc1nnc(N/N=C/c2c(C)[nH]c3ccccc23)n1N	18µM*	-2%	-1%	-9%	17%	0%	?	?	-24%
OCC1CCCC(n2cnc3c(=S)nc[nH]c32)O1 (stereo not given)	4µM*	6%	6%	-13%	8%[38.3 µM]	17%	-3%	-1%	?
Cc1nc(NC(=O)CN2CC(C)OC(C)C2)sc1C(=O)N(C)C (stereo not given)	11µM*	-4%	-2%	2%	15%	1%	7%	8%	9%
O=P(O)(O)CCCl	-1%	nt	nt	nt	nt	nt	nt	nt	nt
Cc1ccc(NC(=O)CN(C)CC(=O)Nc2ccccc2Oc2ccccc2)cc1	13µM*	-14%	3%	11%	-26%	-5%	-1%	-3%	3%
CCOc1ccc(NC(=O)CC(NCc2ccccn2)C(=O)O)cc1 (stereo not given)	5µM*	-2%	10%	-1%	-14%[38.3 µM]	22%	13%	-5%	-25%
Cc1oc2c(O)c(O)ccc2c(=O)c1-c1ccccc1	11µM*	-13%	-3%	-13%	6%	-1%	-27%	?	-22%
COC(=O)Cn1c(C2CC(=O)N(c3c(C)cccc3C)C2)nc2ccccc21 (stereo not given)	nt	nt	nt	-1%	nt	nt	nt	nt	nt
CCC1=C2CC[C@H]3C(=O)NC(=O)[C@H]3[C@H]2[C@@]2(C)C(=NCC(=O)OC)OC(=O)N2C1=O	2%	nt	nt	nt	nt	nt	nt	nt	nt
Cc1cccnc1Nc1nc(-c2ccc(O)c(O)c2)cs1	10µM*	-4%	4%	-16%	-18%	-3%	-19%	-29%	-14%
O=C(NCCCNCCCNC(=O)c1ccc(/C=N/O)nc1)c1ccc(/C=N/O)nc1	4µM*	-1%	8%	6%	-18%[38.3 µM]	2%	-9%	-4%	-25%
CCN(c1ccccc1)S(=O)(=O)c1ccc(C(=O)Nc2nnc(COC)o2)cc1	?	-1%	9%	-2%	nt	nt	nt	nt	nt
Cn1c(NN=O)nc2ccccc21	7.9µM*	0%	-12%	-14%	-22%	16µM*	0%	-2%	2%
O=C(Nc1ccc(N2CCOCC2)c(Cl)c1)c1ccc(Cl)cc1	16µM*	0%	0%	-2%	?	-1%	?	?	?
NC(=NCc1ccc2c(c1)OCO2)NC(=O)c1ccccc1	1.4µM*	-3%	-10%	-14%	13%[38.3 µM]	-4%	-7%	0%	7%
Oc1ccc(/C=N/Nc2ccnc3cc(Cl)ccc23)c(O)c1O	14µM*	-11%	-15%	?	-19%	0%	?	?	?
CCCN1CCC(N2CCN(c3ccc([N+](=O)[O-])cc3)CC2)CC1	16µM*	-4%	3%	17%	-1%[10.4 µM]	3%	-9%	1%	-15%
